These results are taken from PubChem BioAssay (Tox21).

A number with no mark means an inactive call. Results filed as inconclusive are left out. Activity calls are given as the source filed them. Calls come from the whole dose curve; as a rule, active = well fitted curve in the direction sought with a large enough effect in the repeat runs; inconclusive = weak or mixed curves; inactive = no such curve, though single readings can be large; an effect the other way counts as inactive or inconclusive.

Assay [1] in a line: A CellTox Green Cytotoxicity Assay to monitor cytotoxicity in HEK293 cells - 40 hour (AID 1224871). Note: nearly all actives have a fitted effect of over 45% in size. Note: potency is the fitted concentration of half-maximal effect. The procedure, abridged: (§1)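 Cytotoxicity was tracked continuously in HEK293 cells by a DNA-binding dye excluded from viable cells. Compounds were transferred in DMSO 5 h after seeding; fluorescence was recorded at intervals up to 40 h.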
Assay [2] can be described thus: qHTS RealTime-Glo MT Cell Viability Assay in HEK293 cells - 16 hour (AID 1224872). Note: nearly all actives have a fitted effect of over 50% in size. Note: potency is the fitted concentration of half-maximal effect. The essentials: (§2)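 Reads taken at 0, 8, 16, 24, 32 and 40 h from the same wells. HEK293 cells (600/well) carried RealTime-Glo reagents from seeding, with compound added after a 5 h settle at 37 C.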
Assay [3] is described as follows: qHTS RealTime-Glo MT Cell Viability Assay in HepG2 cells - 8 hour (AID 1224873). Note: nearly all actives have a fitted effect of over 55% in size. Note: potency is the fitted concentration of half-maximal effect. The procedure, abridged:
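HepG2 cells (600/well) mixed with RealTime-Glo MT reagent, settled 5 h at 37 C/5% CO2 before compound addition. Nonlytic NanoLuc luminescence from viable-cell prosubstrate reduction read repeatedly during 40 h treatment at 37 C.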
In general terms: In qHTS, concentration-response curves come from the screen itself.

Assay [4] in a line: qHTS RealTime-Glo MT Cell Viability Assay in HEK293 cells - 40 hour (AID 1224874). Note: nearly all actives have a fitted effect of over 50% in size. Note: potency is the fitted concentration of half-maximal effect. Particulars: RealTime-Glo luminescence; max response: hits give low values. The procedure, abridged: (§3)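 Nonlytic bioluminescent viability monitoring. HEK293 at 600 cells/well with reagent; 5 h settle; compound transfer by pintool; plates held at 37 C and read at set time points.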
Assay [5] is described as follows: A CellTox Green Cytotoxicity Assay to monitor cytotoxicity in HepG2 cells - 16 hour (AID 1224876). Note: nearly all actives have a fitted effect of over 45% in size. The essentials: (§4)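 Real-time, homogeneous cytotoxicity readout: dead-cell DNA staining by CellTox Green in HepG2 monolayers, fluorescence measured at timed intervals up to 40 h of continuous compound exposure.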
A short description of assay [6]: qHTS RealTime-Glo MT Cell Viability Assay in HepG2 cells - 32 hour (AID 1224877). Note: nearly all actives have a fitted effect of over 55% in size. Note: potency is the fitted concentration of half-maximal effect. The procedure, abridged: (§5)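 HepG2 suspension premixed with RealTime-Glo reagents is plated at 600 cells per well and left 5 h at 37 C/5% CO2. Compounds in DMSO then go in, and bioluminescence reflecting viable cell number is recorded over 40 h.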
Assay [7] in a line: qHTS RealTime-Glo MT Cell Viability Assay in HEK293 cells - 0 hour (AID 1224880). Note: top concentration of the series differs between compounds; nearly all actives have a fitted effect of over 45% in size. The essentials:
as §3

The nature of assay [8]: A CellTox Green Cytotoxicity Assay to monitor cytotoxicity in HepG2 cells - 0 hour (AID 1224882). Note: nearly all actives have a fitted effect of over 35% in size. The essentials:
as §4

Assay [9] is described as follows: A CellTox Green Cytotoxicity Assay to monitor cytotoxicity in HEK293 cells - 8 hour (AID 1224884). Note: nearly all actives have a fitted effect of over 35% in size. Note: potency is the fitted concentration of half-maximal effect. The essentials:
as §1

A short description of assay [10]: qHTS RealTime-Glo MT Cell Viability Assay in HepG2 cells - 16 hour (AID 1224885). Note: nearly all actives have a fitted effect of over 50% in size. Note: potency is the fitted concentration of half-maximal effect. The procedure, abridged:
as §5

The nature of assay [11]: qHTS RealTime-Glo MT Cell Viability Assay in HEK293 cells - 24 hour (AID 1224886). Note: nearly all actives have a fitted effect of over 50% in size. Note: potency is the fitted concentration of half-maximal effect. The procedure, abridged: as §2
Assay [12] in a line: qHTS RealTime-Glo MT Cell Viability Assay in HepG2 cells - 0 hour (AID 1224889). Note: nearly all actives have a fitted effect of over 50% in size. The essentials: as §5
Assay [13] can be described thus: A CellTox Green Cytotoxicity Assay to monitor cytotoxicity in HepG2 cells - 8 hour (AID 1224890). Note: nearly all actives have a fitted effect of over 45% in size. The procedure, abridged: as §4
The nature of assay [14]: A CellTox Green Cytotoxicity Assay to monitor cytotoxicity in HEK293 cells - 24 hour (AID 1224875). The essentials:
as §1

Assay [15] is described as follows: A CellTox Green Cytotoxicity Assay to monitor cytotoxicity in HepG2 cells - 24 hour (AID 1224878). Note: nearly all actives have a fitted effect of over 45% in size. Note: potency is the fitted concentration of half-maximal effect. The essentials:
as §4

Assay [16] is described as follows: A CellTox Green Cytotoxicity Assay to monitor cytotoxicity in HepG2 cells - 40 hour (AID 1224879). Note: nearly all actives have a fitted effect of over 40% in size. Note: potency is the fitted concentration of half-maximal effect. The procedure, abridged: as §4
Assay [17] is described as follows: A CellTox Green Cytotoxicity Assay to monitor cytotoxicity in HEK293 cells - 32 hour (AID 1224881). Note: nearly all actives have a fitted effect of over 40% in size. Note: potency is the fitted concentration of half-maximal effect. The essentials:
as §1

Assay [18] in a line: A CellTox Green Cytotoxicity Assay to monitor cytotoxicity in HepG2 cells - 32 hour (AID 1224883). Note: nearly all actives have a fitted effect of over 50% in size. Note: potency is the fitted concentration of half-maximal effect. The essentials: as §4
Assay [19] is described as follows: qHTS RealTime-Glo MT Cell Viability Assay in HEK293 cells - 8 hour (AID 1224887). Note: nearly all actives have a fitted effect of over 50% in size. Note: potency is the fitted concentration of half-maximal effect. The procedure, abridged:
as §3

Assay [20] is described as follows: A CellTox Green Cytotoxicity Assay to monitor cytotoxicity in HEK293 cells - 16 hour (AID 1224888). Note: nearly all actives have a fitted effect of over 35% in size. The essentials:
as §1
% is set by controls: 0 for no effect and ±100 for the full control effect.

For `BrC(Br)C(Br)(Br)Br`, the Potency in assay [1] is 55.3 µM (active); in assay [2], 43.9 µM (active); in assay [4], 27.7 µM (active); in assay [11], 24.7 µM (active). For the same compound, the Potency entry in [3], in assay [5], in [6], in assay [7], in assay [8] and in assay [9] was “inactive” each time. For the same compound, the Potency entry in assay [10], in assay [12] and in [13] was “inactive” each time.

Regarding `SCc1ccco1`, the Potency entry in assay [1], in assay [2], in [3], in assay [14], in assay [6] and in [15] was “inactive” in each case. In addition, the Potency result in assay [16], in assay [17], in [8], in [18], in [9] and in assay [10] was “inactive” each time. In addition, the Potency entry in assay [11], in assay [19], in [20], in assay [12] and in [13] was “inactive” in each case. For the same compound, the max response in [4] was -11.9%.

With `CC1CCC(C(C)C)C(OC(=O)c2ccccc2N)C1` (stereo not drawn), the Potency in assay [1] was 27.2 µM (active); in assay [2], 34.2 µM (active); in assay [4], 34.2 µM (active); in assay [17] it was 38.4 µM (active); in assay [9], 48.3 µM (active); in assay [11], 34.2 µM (active). In [19], the Potency is 34.2 µM (active). Further, the Potency entry in assay [3], in assay [5], in [6], in assay [7], in [10] and in [12] was “inactive” throughout. Also, the Potency entry in assay [13] is “inactive”.

In the case of `N#Cc1ccccc1Cl`, the Potency result in assay [1], in [2], in assay [3], in assay [14], in [6] and in [15] was “inactive” throughout. Further, the Potency result in [16], in [7], in assay [17], in assay [8], in assay [18] and in [9] was “inactive” throughout. The Potency result in [10], in assay [11], in [19], in assay [20], in assay [12] and in [13] was “inactive” in each case. In addition, in assay [4], the max response was -1.15%.

Consider `C=CC(=O)OCC(COC(=O)C=C)(COC(=O)C=C)COC(=O)C=C`, for which the Potency in assay [1] is 19.5 µM (active); in assay [2], 3.89 µM (active); in assay [3] it was 3.09 µM (active); in assay [4], 3.89 µM (active); in [6], 5.49 µM (active); in assay [15], 49 µM (active). In addition, the Potency in assay [16] is 21.9 µM (active); in [17], 27.5 µM (active); in assay [18] it was 38.9 µM (active); in [10], 4.9 µM (active); in [11] it was 3.89 µM (active). Further, the Potency entry in [5], in assay [7], in assay [8], in assay [9], in assay [20] and in assay [12] was “inactive” throughout. The Potency result in assay [13] was “inactive”.

On to `O=c1oc2ccccc2c(O)c1Cc1c(O)c2ccccc2oc1=O`, for which the Potency result in [1], in [2], in assay [14], in assay [5], in assay [6] and in assay [15] was “inactive” each time. Besides, the Potency result in [16], in [17], in assay [18], in [9], in assay [11] and in assay [20] was “inactive” each time. Moreover, the Potency entry in [13] is “inactive”. The max response in [4] was 0.643%.

Take `CC(=[OH+])/C=C(/C)[O-].CC(=[OH+])/C=C(\C)[O-].CC(=[OH+])/C=C(\C)[O-].[Al]`: the Potency entry in assay [1], in assay [2], in assay [3], in [14], in assay [5] and in [6] was “inactive” each time. Moreover, the Potency result in assay [15], in assay [16], in [7], in [17], in [8] and in assay [9] was “inactive” in each case. For the same compound, the Potency result in [10], in assay [11], in [19], in assay [20], in assay [12] and in assay [13] was “inactive” each time.

Consider `Nc1ccc(Sc2ccc(N)cc2)cc1`, for which the Potency entry in assay [1], in assay [2], in [3], in assay [14], in [6] and in assay [9] was “inactive” in each case. Moreover, the Potency result in [10], in assay [11] and in [12] was “inactive” each time. Moreover, in [18], the Potency was 4.36 µM (active).

Turning to `CC[C@H]1C[C@@H]2C[C@H]3c4[nH]c5ccc(OC)cc5c4CCN(C2)[C@@H]13`, the Potency result in assay [1], in assay [2], in [3], in [14], in assay [5] and in [6] was “inactive” in each case. Moreover, the Potency result in assay [7], in [17], in [9], in assay [10], in assay [19] and in [20] was “inactive” throughout. Moreover, the Potency result in assay [12] and in assay [13] was “inactive” throughout. For the same compound, the Potency in [15] and in assay [16] was 54 µM (active) throughout.

Turning to `O=[N+]([O-])c1ccc(Oc2ccc(C(F)(F)F)cc2[N+](=O)[O-])cc1`, the Potency result in [1], in assay [14], in [5], in assay [6], in assay [15] and in [16] was “inactive” throughout. In addition, the Potency result in assay [7], in assay [17], in [8], in [18], in [9] and in [20] was “inactive” each time. The Potency result in [12] and in assay [13] was “inactive” each time. In addition, the Potency was 19.5 µM (active) in assay [2], 17.4 µM (active) in assay [4], 15.5 µM (active) in [11] and 19.5 µM (active) in assay [19].

Regarding `Cc1cc(C)c(C2=C(OC(=O)CC(C)(C)C)C3(CCCC3)OC2=O)c(C)c1`, the Potency result in [1], in [3], in assay [14], in [5], in assay [6] and in assay [15] was “inactive” in each case. Besides, the Potency result in assay [16], in [7], in [17], in [8], in [18] and in assay [9] was “inactive” in each case. In addition, the Potency entry in assay [10], in assay [11], in [19], in [20], in [12] and in assay [13] was “inactive” each time. Also, the max response in assay [4] is -6.03%.

Regarding `CC(C)(C)c1ccc(CSc2cnn(C(C)(C)C)c(=O)c2Cl)cc1`, the Potency result in assay [1], in assay [14], in [5], in [6], in [15] and in [7] was “inactive” throughout. The Potency entry in assay [17], in [8], in [9], in assay [20], in assay [12] and in assay [13] was “inactive” each time. For the same compound, the Potency in [2] was 0.436 µM (active); in assay [4], 0.0069 µM (active); in assay [16] it was 43.6 µM (active); in assay [11] it was 0.0389 µM (active); in assay [19] it was 7.76 µM (active).

On to `CCCCCCCCCBr`, for which the Potency entry in assay [1], in [3], in assay [14], in assay [5], in assay [6] and in [15] was “inactive” in each case. Moreover, the Potency result in [16], in [7], in [17], in [8], in [18] and in assay [9] was “inactive” throughout. For the same compound, the Potency result in assay [10], in [11], in [19], in [20], in assay [12] and in assay [13] was “inactive” each time. Besides, the max response in [4] was -6.03%.
